Results as given in ChEMBL document CHEMBL4513216, “Probing the Open Global Health Chemical Diversity Library for Multistage-Active Starting Points for Next-Generation Antimalarials” (ACS Infect Dis, 2020).
The whole screen tested about 69,000 compounds, of which about 8,600 (12%) showed an effect of 50% or more. The list comes from a sample in which strong results are over-represented; it also holds similar structures and randomly drawn compounds.

Tested on: Plasmodium berghei
Assay: Screen against P. berghei liver stage (PbLuc), transformed with Luciferase, at 10uM
Format: functional, HepG2
Conditions: tested at 10 uM

SMILES	INHIBITION [%]
CCc1n[nH]c(C2CN(C(=O)Cn3ccccc3=O)CCO2)n1 (centres undefined)	53
CN(C)c1cccc(C(=O)Nc2cn(C)c(=O)n(C)c2=O)c1	31.2
CC(C)(C)NC(=O)C1(Cc2ccccc2-c2ccncc2)CCOCC1	17.1
Cc1cc(CSC2CCCN(c3cnn(C)c3)C2=O)no1 (centres undefined)	30.5
CCOc1ncccc1CNc1nnc(C)c(C)c1C#N	-23.45
CS(=O)(=O)c1ccc2c(c1)N(C(=O)c1cccc(F)c1)CCC2	9.63
COC[C@@]12CCC[C@@H]1CN(C(=O)COc1ccccc1OC)C2	19.5
Cc1ccc(CN2Cc3c(C(=O)N4CCOCC4)nn(C)c3C2)s1	-17.1
Cc1ccccc1[C@@H]1CN(Cc2ccc(C(F)(F)F)nc2)C[C@H]1C(=O)O	59.7
CN1[C@H](CO)C[C@H](CNCc2ccc(Cl)c(F)c2)[C@@H]1c1ccccc1F	53.5
Cc1cc(NCCNc2ncccc2C)n2nc(C)cc2n1	16
CSc1ccc(C(=O)C2CCCN(C(=O)CCn3cnnn3)C2)cc1 (centres undefined)	5.91
CC(C)n1nc2c(cc1=O)CN(CCCN1CCCC1=O)CC2	11.9
Cc1cc(C(=O)N2CC(O)CO2)c2ccc(C)c(C)c2n1 (centres undefined)	15
O=C(Nc1nc2c(s1)CN(S(=O)(=O)C1CC1)CC2)Nc1ccccc1F	64.5
Cc1nc(C)n(CC2CN(Cc3nccs3)Cc3nccn3C2)n1 (centres undefined)	8.03
CS(=O)(=O)N1CCCC1c1ccnc2nccn12 (centres undefined)	10.3545
NC(=O)NC1CCN(Cc2ccc(Br)c(F)c2)CC1	1.45
Cn1cccc1CN1CCC2(CC1)CC(Oc1cccnc1)C2	24.6
Cc1cc(N2CCC(n3cc(CN4CCNCC4)nn3)CC2)ccn1	49.9
CC(C)CN1CCC(NC(=O)c2ccc(F)cc2F)CC1	31.1
Cc1ccc(CC(=O)N2CCCC2Cn2nc(C)cc2C)cn1 (centres undefined)	33.7
COC(=O)CC(C1=Cc2ccccc2OC1)c1oc(C)cc(=O)c1O (centres undefined)	11.6

SMILES	INHIBITION [%]
CNc1nc2cn(CCc3ccccc3)c(=O)c-2c[nH]1	-32.1
CC(C)Oc1ncccc1CNC(=O)N1CCC1	54.4
Cc1nn(C)c(C)c1C1CCCN1Cc1nc2ccccc2c(=O)[nH]1 (centres undefined)	-33.7
COCCCN(C)C1CCCN(Cc2noc(C3CC3)n2)C1 (centres undefined)	44.1
NCCC(=O)N1CCC2(CC1)CN(C(=O)Cc1ccc(Cl)cc1)CCO2	64.8
Fc1cccc(Nc2nc(N3CCCC3)nc3c2CNCC3)c1	76.8
Cc1nccc(C2CN(C(=O)c3cncnc3)C2)n1	-14.2
COCCN(Cc1ccc(F)cc1Cl)C(=O)c1ccc(=O)[nH]n1	16.6
Cc1csc(CN(C)C(C)C(=O)N2CCc3ccccc3C2)n1 (centres undefined)	38
CC(C)(NS(C)(=O)=O)c1nc(-c2ccc(F)c(F)c2)no1	-7.02
CC(C)NC(=O)C1Cc2nc(-c3ccsc3)sc2N1CC1CC1 (centres undefined)	23.3
CCc1cc(NCC(O)CN2CCCC2)ncn1 (centres undefined)	18.5
Cc1nc(CN2CCCC(NCc3ccsc3)C2)no1 (centres undefined)	20.1
CC(C)NC(=O)N1CCc2onc(C(=O)NCCN(C)C)c2C1	95.7
Cc1nc(-c2cccs2)ccc1C(=O)N1CCN(CCO)CC1	27.6
Cc1cnn(CCNCC(=O)NCCOc2ccc(F)cc2)c1	45.7
COCCOc1cc(C)ccc1NC(=O)N(C)Cc1cnn(C)c1	-58
CN(C)C(=O)COCc1cncc2c1CCN(Cc1ccccn1)C2	-11
COC(=O)C(CNC(=O)Nc1nncs1)Cc1ccc(O)cc1 (centres undefined)	51
c1ccc(COC2C[C@@H]3CN(Cc4cncnc4)C[C@@H]3C2)cc1 (some centres undefined)	28
CN1CCCC(C(=O)N2CCC(Oc3ccc(C#N)cn3)CC2)C1 (centres undefined)	74.4
CC(C)CNc1nccc(-c2cnc3sc(Cl)cn3c2=O)n1	2.6
Cn1ccnc1CN1CCC2(CC1)CCN(c1ccccc1)C2=O	16.6

SMILES	INHIBITION [%]
CCN1CCc2[nH]cnc2C12CCN(C(=O)CCc1cccs1)CC2	26
CC(C)Sc1ncccc1C(=O)NCc1ccc(O)cc1	60.7
Cc1cc(C2NC(=O)CN2Cc2ccc(Br)cc2)cc(C)c1O (centres undefined)	60.4
Cc1ncccc1C(=O)NC1(c2cccc(F)c2)CCOCC1	76.2
O=c1c(NCCCO)c(N2CCN(c3ccccc3)CC2)c1=O	44.9
CCCNc1ccc(C(=O)NCCc2ccc(Cl)cc2)cn1	-71.5
OC1(CN2CCC(Cc3ncccn3)CC2)CCCCC1	14.6
N#Cc1nccnc1N1CCC(OCCCc2ccccc2)C1 (centres undefined)	72.3
c1cc2nccc(CC3CCCN(Cc4c[nH]cn4)CC3)c2cn1 (centres undefined)	75.3
O=C(Nc1cccc(OCc2cccc(F)c2)c1)C1COCCO1 (centres undefined)	-47.4
O=C(c1ccc(Cl)cc1)N1CCC(N2CCCOC2=O)CC1	48.2
O=C(NCCc1nnc2n1CCC2)NCC1(c2cccc(F)c2)CC1	-36.3
CC(C)c1ocnc1C(=O)N1CCC(=O)Nc2cccnc21	4.13
Cc1nc(CNC(=O)Nc2c(C)n[nH]c2C)cs1	19.9
CCOCCCNC(=O)CN(c1ccc(F)c(F)c1)S(C)(=O)=O	43.3
COCCCC(=O)NC1(c2cccc(Br)c2)CC1	32.5
NC(=O)C1(CCCc2ccncc2)CCCN1 (centres undefined)	1.5
Cn1nc(C2CN(S(C)(=O)=O)C2)c2nccnc21	35.2
O=C(c1ccco1)N1CC[C@H]2[C@H]1CCN2S(=O)(=O)C1CC1	58.7
O=C(c1coc(COc2ccccc2F)n1)N1CCCO1	-4.235
Cn1cnc2c1C(COCC1CCOCC1)CN(C(=O)C1CC=CC1)C2 (centres undefined)	45.1
CCCc1nnc(NCCc2noc(C3CCCC3)n2)o1	22.5
O=C(Cc1nc(-c2ccncc2)n[nH]1)N1CCOCC1	78.8
